Screening results: PubChem, several laboratories
This is a sample that favours compounds with a hit; in the whole collection about 4.1% have one here.
Mtb UGM inh = M. tuberculosis UGM enzyme inhibitors, primary screen, biochemical, fluorescence polarization, single point; purified UGM, fluorescence polarization probe displacement; inhibition, % at 10 µM; 0.06% of 320,000 active; UDP-galactopyranose mutase (Mycobacterium tuberculosis (strain ATCC 25618 / H37Rv)), …; in the data active means inhibition above about 10%, passing the limit was not always enough
FBA Mtb inh = Mtb FBA enzyme inhibitors, primary screen, biochemical, fluorescence, strain H37Rv; Fructose-bisphosphate aldolase (Mycobacterium tuberculosis (strain ATCC 25618 / H37Rv)), …; purified M. tuberculosis FBA, fluorescence read-out; inhibition, % at 1 µM; 2.3% of 360,000 active; in the data active means inhibition above about 27%;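 further: 0% = vehicle and 100% = reference inhibitor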
Vc quorum ag = inducers of Vibrio cholerae quorum light production without autoinducers, primary screen, BH1578 luxS cqsA deficient, single point. V. cholerae BH1578 lux reporter, luminescence, 6 h. activation, % at 18.7 µM. 0.16% of 350,000 active; in the data active means activation mostly above about 9.7%, no sharp cut-off
Rv3671c inh = Rv3671c serine protease inhibitors, primary screen, biochemical, fluorescence polarization, M. tuberculosis H37Rv | P9WHR9 | inhibition, % at 5.96 µM | 0.048% of 320,000 active | AID 2606, 2010; in the data active means inhibition above about 38%;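 further: extracellular domain of Rv3671c used as enzyme; 0% = enzyme with DMSO and 100% = no enzyme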
Target sequence (P9WHR9 whole entry, looked up, the tested form may be a part): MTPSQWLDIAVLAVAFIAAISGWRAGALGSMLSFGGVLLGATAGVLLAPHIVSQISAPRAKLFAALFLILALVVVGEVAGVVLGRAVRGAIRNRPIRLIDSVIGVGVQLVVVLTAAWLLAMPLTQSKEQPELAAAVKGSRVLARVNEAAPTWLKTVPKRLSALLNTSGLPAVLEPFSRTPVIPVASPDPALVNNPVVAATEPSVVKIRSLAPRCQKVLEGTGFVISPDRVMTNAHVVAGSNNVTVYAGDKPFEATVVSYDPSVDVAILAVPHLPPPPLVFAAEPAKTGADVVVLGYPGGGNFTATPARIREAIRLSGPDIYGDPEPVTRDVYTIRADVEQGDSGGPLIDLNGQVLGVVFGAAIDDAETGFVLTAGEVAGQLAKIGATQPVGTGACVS
GDH-TPI counter = GDH-TPI coupling enzyme inhibitors, primary screen, artefact control for M. tuberculosis FBA inhibitor project, biochemical, absorbance, full deck; inhibition, % at 4.8 µM; AID 588335, 2011; GDH-TPI coupled enzyme counterscreen, NADH absorbance; 1.2% of 360,000 active; in the data active means inhibition above about 30%;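 further: 0% = DMSO wells and 100% = wells lacking the enzyme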
RecA splice inh = Mtb RecA intein splicing inhibitors, primary screen, biochemical, fluorescence, HTS; Protein RecA (Mycobacterium tuberculosis (strain ATCC 25618 / H37Rv)), P9WHJ3; cell-free RecA intein splicing; inhibition, % (no concentration beside the values); 0.75% of 290,000 active; AID 2221, 2009; in the data active means inhibition above about 30%;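 further: 0% = vehicle wells and 100% = reference inhibitor control wells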
The depositor's hits bear a star; i = inactive; nt = no result given; + = active, no number.

SMILES	Mtb UGM inh	FBA Mtb inh	Vc quorum ag	Rv3671c inh	GDH-TPI counter	RecA splice inh
CCOC(=O)C(=CNc1ccc(Oc2cccnc2)nc1)C(=O)OCC	0.6	-2.4	i	5.7	35.6*	-1.8
COc1ccc2cc3cc(C(=O)N4CCN(c5ccccn5)CC4)oc3nc2c1	0.0	1.8	i	0.7	41.7*	-0.5
CNC(=O)c1cc2c(=O)n3cc(C)ccc3nc2n(C(C)C)c1=N	1.0	+	-0.3	3.4	11.3	-406.2
COc1ccc(/C=N\Nc2ccccn2)c(OC)c1	-0.7	-0.7	-1.8	nt	36.3*	-1.4
O=C(N/N=C/c1cc(Br)cs1)c1c[nH]c2ccccc12	1.2	-3.1	-0.3	-21.3	23.8	7.5
CCc1nn(CCCC(=O)NCc2cc(Br)ccc2OC)c(=O)c2cc3occc3n12	-2.9	2.7	-0.2	4.4	1.5	-3.6
COc1c2ccoc2nc2c(OC)c(OC[C@@H](O)C(C)(C)O)ccc12	1.6	145.9*	-3.0	4.1	23.3	nt
Cc1c(Cc2ccccc2)c(=O)oc2cc(O)ccc12	1.2	+	-0.4	-10.0	27.2	-18.5
O=C1N=C(N2CCOCC2)S/C1=C/c1cccs1	-1.8	-2.0	-5.6	7.6	33.8*	8.3
O=CNc1cc(-c2ccc(C(=O)NC3CC3)cc2)cn2c(-c3ccc(F)cc3)cnc12	nt	3.2	0.5	nt	1.3	nt
Cc1ccc(C)c(S(=O)(=O)Nc2cc(SCC(=O)O)c(O)c3ccccc23)c1	0.6	-1.2	-0.3	-147.2	4.0	nt
COc1c2ccoc2c(OC[C@@H](OC(C)=O)C(C)(C)O)c2oc(=O)ccc12	0.4	6.5	0.0	-7.8	11.1	nt
COc1cc2ncnc(N[C@H](C)c3ccccc3)c2cc1OC	0.6	1.2	0.9	-2.1	-1.0	-1.8
CNC(=O)c1sc(N2N=C3/C(=C/c4ccccc4)CCCC3C2c2ccccc2)nc1C (centres undefined)	-1.5	0.2	12.5*	-5.4	9.4	-9.4
Cc1occc1C(=O)N/N=C/c1cccs1	0.8	-1.3	i	0.5	24.5	0.2
COc1ccc(C2CC(c3ccccc3)=NN2c2ccc(C(N)=O)cc2)cc1 (centres undefined)	0.4	+	-0.4	8.1	15.4	-233.9
CC(=O)Nc1cccc(C2=CC(c3ccco3)n3ncnc3N2)c1 (centres undefined)	2.2	nt	nt	1.1	nt	-292.3
Cc1c(Cl)cccc1NC(=S)NC1CCCC1	-3.1	-0.6	0.9	-3.1	-2.9	0.1
O=C1C(Cl)=C(NC(=O)c2ccccc2)C(=O)C(Cl)=C1NC(=O)c1ccccc1	0.2	5.4	i	-119.0	34.0*	22.9
O=C(Nc1ccc(Cl)cc1)C1Cc2c(-c3ccccc3Oc3ccccc3)ccnc2O1 (centres undefined)	nt	0.8	-0.3	nt	0.0	nt
CCOC(=O)Cc1cc(=O)n2[nH]c(-c3ccc(C)cc3)cc2n1	0.4	7.2	3.3	2.8	-0.6	-0.5
CCCCN1C(=O)C(=O)N(CC(=O)Nc2cc(Cl)ccc2OC)C1=O	nt	4.3	-2.1	9.7	10.4	nt
Cc1ccccc1SCC(=O)NCC1(N2CCCCC2)CCCCC1	nt	4.5	i	nt	4.5	nt
Cc1nc2ccccn2c(=O)c1NC(=O)c1cccc2ccccc12	0.3	-0.2	-0.5	16.4	30.7*	-0.1
COc1ccc(-c2nc3ccc(C)cn3c2Cc2ccccc2)cc1OC	nt	89.9*	nt	nt	nt	nt
COc1ccc(C(=O)NCc2ccccc2OC)c(OC)c1	-0.8	-3.1	-1.8	-15.1	-17.2	1.1
CC[n+]1c(/C=C/Nc2ccccc2)oc2ccc(OC)cc21	-2.6	8.2	i	-5.6	3.1	-27.6
COc1ccccc1C=NNC(=O)NN=Cc1ccccc1OC	nt	-1.6	i	nt	31.5*	nt
